# According to PubChem BioAssay (EPA / NIEHS):
# Active and inactive are the calls of the source. Rule for the calls: active = hit-call score of the fitted dose curve at least 0.9, where 1 is the maximum; inactive = score below 0.9.
# Read-out: Pro-epidermal growth factor (Homo sapiens) (UniProt P01133)
# Assay: LTEA_HepaRG_EGF: Life Technologies and Expression Analysis (LTEA) Assay for Epidermal growth factor (EGF) using HepaRG (AID 2283489)
# Conditions: mRNA level, 48 h; actives raise or lower the signal
# Protocol: LTEA_HepaRG is a cell based, multiplexed-readout assay that uses HepaRG, a human liver cell line, with measurements taken at 48 hours after chemical dosing on a 96-well plate.LTEA_HepaRG_EGF is one of 102 assay component(s) measured in the LTEA HepaRG cell culture assay. It is a marker of Cell proliferation, survival, death.Data from the assay component LTEA_HepaRG_EGF was analyzed into 1 endpoint. This assay endpoint, LTEA_HepaRG_EGF, was analyzed with bidirectional fitting relative to DMSO as the negative control and baseline of activity. Using a type of inducible reporter, measures of mRNA induction for gain or loss-of-signal activity can be used to understand regulation of transcription factor activity. To generalize the intended target to other relatable targets, this assay endpoint is annotated to the growth factor intended target family, where the subfamily is EGF-like domain.
# A total of 1060 chemcials from the ToxCast library were tested in eight-point concentration-response experiments. Cell culture and cytotoxicity assays were conducted at Thermo Fisher Scientific's Custom Services facility (Madison, WI). A single lot of human HepaRG cells (Thermo Fisher Scientific, Frederick, MD) was used for the cell culture experiments. 96-well format collagen type I coated plates of human HepaRG cells were prepared using established methods. Briefly, cryopreserved HepaRG cells were thawed, plated at a density of approximately 100,000 cells/well in HepaRG Thaw, Plate, and General Purpose media (HPRG770, Thermo Fisher Scientific), and incubated for 48 hours. 0.5% DMSO was selected as vehicle control to balance the requisite need of DMSO in HepaRG cultures to maintain differentiation (for example, baseline metabolism, proportions of hepatocytes vs. cholangiocytes), while enabling further hepatic receptor pathway activation (for example, PXR and CAR) in response to chemical exposure. 48 hours after plating, the culture medium was replaced with HepaRG Serum-Free Incudtion Media. Cells were exposed to each test chemical in duplicate and maintained in CO2 incubators for another 48 hours. Chemical plates were thawed to room temperature and 200x concentrations of treatment groups were prepared. 8-point conentration-reponse curves were made with the highest exposure at 100 uM, followed by half-log dilutions, all in 0.5% DMSO. Each test plate contained variouse controls, induction positive controls (1mM phenobarbital), cytotoxicity positive controls ([…] aflatoxin B1), vehicle controls (0.5% DMSO), and total lysis controls (0.5% DMSO). Cell morphology images were taken using an Essen IncuCyte FLR automated microscope, with six 96-well plates imaged in about 24 minutes. Images were captured and exported and JPEG files. Spent culture media was transfered to black-well plates for the LDH assay, and remaining media was sorted at -80 C for later use. Cells were treated with RLT buffer and frozen until shipped for gene expression analysis. Total RNA was isolated from the cell suspension in 75 uL of Buffer RLT (Qiagen, Germantown, MD 20874) by Quintiles/Expression Analysis (Durham, NC) using a custom isolation procedure. Total RNA from each plate well was transferred to a preamplification plate. Fluidigm's 96.96 Dynamic ArrayTM (Fluidigm, Amsterdam, the Netherlands) technology was used for gene expression analyses by quantitative reverse transcription polymerase chain reaction (qRT-PCR, performed by Quintiles/Expression Analysis, Durham, NC)89. Standard TaqManTM Assays (Applied Biosystems/ThermoFisher Scientific, Foster City, CA) were used to assess the expression of 93 genes selected based on their selectivity and sensitivity to important hepatic receptors known to be modulated by environmental chemicals; importance in human hepatocyte functionality; and hepatotoxicity. […]
Structure (SMILES),outcome,AC50
CN(C)C(=O)Cl,inactive,–
CCN(CC)c1ccccc1,inactive,–
Cc1ccc([N+](=O)[O-])cc1C,inactive,–
O=C(O)C1C(C(=O)O)C2(Cl)C(Cl)=C(Cl)C1(Cl)C2(Cl)Cl (stereo not given),inactive,–
c1ccc(OP(Oc2ccccc2)Oc2ccccc2)cc1,inactive,–
CCC(C)(C)c1ccc(O)cc1,inactive,–
CCOP(=S)(Oc1ccc([N+](=O)[O-])cc1)c1ccccc1 (stereo not given),–,21.4 µM (active)
CC(Cl)(Cl)C(=O)O,inactive,–
CCC1(c2ccccc2)C(=O)N=C(O)NC1=O (stereo not given),inactive,–
CCCCCCCc1ccc(O)cc1,inactive,–
CCCCc1ccccc1,inactive,–
CC(Cc1ccc(OCC(=O)O)cc1)NCC(O)c1csc(C(F)(F)F)n1 (stereo not given),inactive,–
COCCOCCO,inactive,–
CSC(C)(C)C=NO,inactive,–
Nc1ccc(Cl)cc1,inactive,–
c1nc[nH]n1,inactive,–
O=[N+]([O-])c1ccc(Cl)c(Cl)c1,inactive,–
CCOc1ccc(C(C)(C)COCc2cccc(Oc3ccccc3)c2)cc1,–,15 µM (active)
c1ccc2c(c1)Nc1ccccc1S2,inactive,–
CCOP(=S)(OCC)SCSCC,inactive,–

Structure (SMILES),outcome,AC50
O=P(Oc1ccccc1)(Oc1ccccc1)Oc1ccccc1,inactive,–
CCNc1nc(Cl)nc(NC(C)(C)C)n1,inactive,–
CCCCN(CCCC)N=O,inactive,–
Nc1cc2c3c(c1)C(c1ccccc1)=N[C@@H](NC(=O)c1cccnc1)C(=O)N3CC2,inactive,–
OCC1CO1 (stereo not given),inactive,–
O=C(O)C(Cl)Cl,inactive,–
c1cc2c3c(cccc3c1)CC2,inactive,–
[N-]=[N+]=[N-],inactive,–
CCOC(=O)c1ccccc1C(=O)OCC,inactive,–
CC(C)(C)OOC(C)(C)C,inactive,–
ClC(Cl)(Cl)c1ccccc1,inactive,–
CCCN(CCC)c1c([N+](=O)[O-])cc(C(C)C)cc1[N+](=O)[O-],–,29 µM (active)
CCOS(=O)(=O)OCC,inactive,–
CCCCN(CCCC)SN(C)C(=O)Oc1cccc2c1OC(C)(C)C2,inactive,–
O=P1(N(CCCl)CCCl)NCCCO1 (stereo not given),inactive,–
ClC1=C(Cl)C2(Cl)C3C(Cl)C(Cl)CC3C1(Cl)C2(Cl)Cl (stereo not given),–,18.4 µM (active)
Cc1ccc(N)cc1N,inactive,–
Nc1ccc2ccccc2c1,inactive,–
Cc1ccc(O)cc1C,inactive,–
ClC(Cl)c1ccccc1,inactive,–
